In PubChem BioAssay AID1159580 (chemical genetic matrix, 2015):
Out of some 5,500 compounds screened, about 2,000 (36%) were called active. Roughly 18% stayed inconclusive and do not appear here. Cut-off read from the data, not from the text of the source: active = normalized growth mostly below about 0.91 (no sharp cut-off); inconclusive = no clear call, values can overlap the other calls; inactive = mostly above about 0.92. The list shows a part of the results.

Experiment: chemical genetic growth profiling, strain panel (AID 1159580);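 note: tested at 20 µM; growth read once vehicle control cultures reached saturation at 30 °C; 1 = growth at the plate median or of vehicle wells; lower values mean less growth of the strain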
Details: growth OD

Measured: normalized growth

CCN(CC)C(=O)c1cccc(C)c1
inactive: S. cerevisiae deletion strains, locus YKL009W, strain mrt4, stronger effect = lower value 0.956 | S. cerevisiae deletion strains, locus YKL068W, stronger effect = lower value 0.989 | S. cerevisiae deletion strains, locus YKL085W, strain MDH1 (second series), stronger effect = lower value 1 | S. cerevisiae deletion strains, locus YKL085W, strain MDH1, stronger effect = lower value 1 | S. cerevisiae deletion strains, locus YKL160W, strain elf1, stronger effect = lower value 1.02 | S. cerevisiae deletion strains, locus YKL190W, strain CNB1, stronger effect = lower value 0.988 | S. cerevisiae deletion strains, locus YKR001C, strain vps1, stronger effect = lower value 1.01 | S. cerevisiae deletion strains, locus YKR026C, strain gcn3, stronger effect = lower value 1.04 | S. cerevisiae deletion strains, locus YKR091W, strain srl3, stronger effect = lower value 1.03 | S. cerevisiae deletion strains, locus YLL001W, strain dnm1, stronger effect = lower value 1.03 | S. cerevisiae deletion strains, locus YLL026W, stronger effect = lower value 1.04 | S. cerevisiae deletion strains, locus YLL041C, strain sdh2, stronger effect = lower value 1.03 | S. cerevisiae deletion strains, locus YLR027C, strain aat2, stronger effect = lower value 1.02 | S. cerevisiae deletion strains, locus YLR039C, strain RIC1, stronger effect = lower value 1.06 | S. cerevisiae deletion strains, locus YLR058C, strain SHM2, stronger effect = lower value 1 | S. cerevisiae deletion strains, locus YLR102C, strain apc9, stronger effect = lower value 0.999 | S. cerevisiae deletion strains, locus YLR113W, strain HOG1, stronger effect = lower value 0.975 | S. cerevisiae deletion strains, locus YLR221C, strain rsa3, stronger effect = lower value 1.02 | S. cerevisiae deletion strains, locus YLR258W, strain gsy2, stronger effect = lower value 1.04 | S. cerevisiae deletion strains, locus YLR262C, strain YPT6 (second series), stronger effect = lower value 1.03 | S. cerevisiae deletion strains, locus YLR262C, strain YPT6, stronger effect = lower value 1.02 | S. cerevisiae deletion strains, locus YLR268W, strain sec22, stronger effect = lower value 0.978 | S. cerevisiae deletion strains, locus YLR320W, strain mms22, stronger effect = lower value 1.04 | S. cerevisiae deletion strains, locus YLR330W, strain CHS5, stronger effect = lower value 0.993 | S. cerevisiae deletion strains, locus YLR342W, strain FKS1 (second series), stronger effect = lower value 0.987 | S. cerevisiae deletion strains, locus YLR342W, strain FKS1, stronger effect = lower value 1.01 | S. cerevisiae deletion strains, locus YLR357W, strain rsc2, stronger effect = lower value 1.09 | S. cerevisiae deletion strains, locus YLR370C, strain arc18, stronger effect = lower value 1.03 | S. cerevisiae deletion strains, locus YLR371W, strain rom2, stronger effect = lower value 0.982 | S. cerevisiae deletion strains, locus YLR384C, strain iki3, stronger effect = lower value 1.06 | S. cerevisiae deletion strains, locus YLR418C, strain cdc73, stronger effect = lower value 1.05 | S. cerevisiae deletion strains, locus YML016C, strain PPZ1, stronger effect = lower value 1.01 | S. cerevisiae deletion strains, locus YML032C, strain rad52, stronger effect = lower value 0.995 | S. cerevisiae deletion strains, locus YML120C, strain ndi1, stronger effect = lower value 1.02 | S. cerevisiae deletion strains, locus YML124C, strain tub3, stronger effect = lower value 0.998 | S. cerevisiae deletion strains, locus YMR058W, strain fet3, stronger effect = lower value 1.04 | S. cerevisiae deletion strains, locus YMR078C, strain ctf18, stronger effect = lower value 0.994 | S. cerevisiae deletion strains, locus YMR125W, strain sto1, stronger effect = lower value 1.03 | S. cerevisiae deletion strains, locus YMR129W, stronger effect = lower value 1.03 | S. cerevisiae deletion strains, locus YMR205C, strain PFK2, stronger effect = lower value 1.06 | S. cerevisiae deletion strains, locus YMR223W, strain ubp8, stronger effect = lower value 1 | S. cerevisiae deletion strains, locus YMR231W, strain pep5, stronger effect = lower value 1.03 | S. cerevisiae deletion strains, locus YMR263W, strain SAP30, stronger effect = lower value 0.999 | S. cerevisiae deletion strains, locus YMR307W, strain GAS1, stronger effect = lower value 1.02 | S. cerevisiae deletion strains, locus YNL067W, strain RPL9B, stronger effect = lower value 1 | S. cerevisiae deletion strains, locus YNL071W, strain lat1, stronger effect = lower value 1.02 | S. cerevisiae deletion strains, locus YNL128W, strain TEP1, stronger effect = lower value 1 | S. cerevisiae deletion strains, locus YNL153C, strain GIM3, stronger effect = lower value 0.999 | S. cerevisiae deletion strains, locus YNL183C, strain NPR1, stronger effect = lower value 0.924 | S. cerevisiae deletion strains, locus YNL209W, strain ssb2, stronger effect = lower value 1.02 | S. cerevisiae deletion strains, locus YNL233W, strain BNI4, stronger effect = lower value 1.01 | S. cerevisiae deletion strains, locus YNL248C, strain rpa49, stronger effect = lower value 1.02 | S. cerevisiae deletion strains, locus YNL250W, strain rad50, stronger effect = lower value 0.994 | S. cerevisiae deletion strains, locus YNL271C, strain bni1, stronger effect = lower value 1 | S. cerevisiae deletion strains, locus YNL298W, strain CLA4, stronger effect = lower value 0.987 | S. cerevisiae deletion strains, locus YNL307C, strain MCK1, stronger effect = lower value 1.01 | S. cerevisiae deletion strains, locus YNL322C, strain KRE1 (second series), stronger effect = lower value 1.03 | S. cerevisiae deletion strains, locus YNL322C, strain KRE1, stronger effect = lower value 1 | S. cerevisiae deletion strains, locus YNR049C, strain mso1, stronger effect = lower value 1.03 | S. cerevisiae deletion strains, locus YNR052C, strain pop2, stronger effect = lower value 0.987 | S. cerevisiae deletion strains, locus YOL006C, strain TOP1, stronger effect = lower value 1.03 | S. cerevisiae deletion strains, locus YOL012C, strain htz1 0.893 | S. cerevisiae deletion strains, locus YOL147C, strain pex11, stronger effect = lower value 0.998 | S. cerevisiae deletion strains, locus YOR001W, strain rrp6, stronger effect = lower value 1.04 | S. cerevisiae deletion strains, locus YOR061W, strain CKA2, stronger effect = lower value 1 | S. cerevisiae deletion strains, locus YOR069W, strain VPS5, stronger effect = lower value 1.01 | S. cerevisiae deletion strains, locus YOR070C, strain gyp1, stronger effect = lower value 1.02 | S. cerevisiae deletion strains, locus YOR080W, strain dia2, stronger effect = lower value 1.04 | S. cerevisiae deletion strains, locus YOR083W, strain WHI5, stronger effect = lower value 1.01 | S. cerevisiae deletion strains, locus YOR106W, strain vam3, stronger effect = lower value 0.998 | S. cerevisiae deletion strains, locus YOR136W, strain idh2, stronger effect = lower value 0.999 | S. cerevisiae deletion strains, locus YOR144C, strain elg1, stronger effect = lower value 0.993 | S. cerevisiae deletion strains, locus YOR184W, strain ser1, stronger effect = lower value 0.978 | S. cerevisiae deletion strains, locus YOR231W, strain MKK1, stronger effect = lower value 0.971 | S. cerevisiae deletion strains, locus YOR265W, strain rbl2, stronger effect = lower value 1.03 | S. cerevisiae deletion strains, locus YOR270C, strain vph1, stronger effect = lower value 1.08 | S. cerevisiae deletion strains, locus YOR290C, strain snf2, stronger effect = lower value 1.01 | S. cerevisiae deletion strains, locus YOR316C, strain cot1, stronger effect = lower value 0.995 | S. cerevisiae deletion strains, locus YPL051W, strain arl3, stronger effect = lower value 1.02 | S. cerevisiae deletion strains, locus YPL055C, strain LGE1, stronger effect = lower value 0.951 | S. cerevisiae deletion strains, locus YPL078C, strain atp4, stronger effect = lower value 1.03 | S. cerevisiae deletion strains, locus YPL106C, strain sse1, stronger effect = lower value 1.11 | S. cerevisiae deletion strains, locus YPL240C, strain hsp82, stronger effect = lower value 1.02 | S. cerevisiae deletion strains, locus YPL241C, strain CIN2, stronger effect = lower value 0.991 | S. cerevisiae deletion strains, locus YPL256C, strain CLN2, stronger effect = lower value 0.983 | S. cerevisiae deletion strains, locus YPR119W, strain clb2, stronger effect = lower value 1 | S. cerevisiae deletion strains, locus YPR141C, strain kar3, stronger effect = lower value 1 | S. cerevisiae deletion strains, locus YPR163C, strain tif3, stronger effect = lower value 0.996 | S. cerevisiae deletion strains, locus YPR167C, strain met16, stronger effect = lower value 0.999 | S. cerevisiae deletion strains, strain wtn01, stronger effect = lower value 0.988 | S. cerevisiae strains, strain wild type, stronger effect = lower value 1
